Data on three compounds can be found in PubChem BioAssay AID1724 (National Center for Advancing Translational Sciences (NCATS), 2009).

Records with an inconclusive call do not appear. Where a call stands in place of a potency, no number is given. The source made the active and inactive calls. Calls follow the shape of the dose curve; as a rule, active = well fitted inhibition curve with a large enough effect; inconclusive = small, poorly fitted or top-dose-only effect, or effect the other way; inactive = no such curve, though single readings can be large or run the other way.

The assay in a line: Confirmation Concentration-Response Assay for Inhibitors of the ERK Signaling Pathway using a Homogeneous Screening Assay. The following applies: HEK293 cells, hormone-stimulated phospho-ERK AlphaScreen; series mostly up to 40.9 µM. The text has this:
qHTS Assay for Inhibitors of the ERK Signaling Pathway using a Homogeneous Screening Assay
NIH Chemical Genomics Center [NCGC]
NIH Molecular Libraries Screening Centers Network [MLSCN]
Assay Submitter (PI): Dr. Wei Zheng, NCGC/NIH
The Ras/extracellular-signal-regulated kinase (ERK) mitogen activated protein (MAP) kinase signaling pathway (ERK1/2 cascade) plays is a key role in transmitting signals from the cell surface to the nucleus (Nishida and Gotoh 1993; Chang and Karin, 2001). The cascade is initiated by the small G-protein Ras, which recruits Raf […], where activation occurs. Alternatively, this pathway can be activated by elevating intracellular cAMP.
Activation of the ERK pathway is essential in increased cell division and cell survival. Sustained and constitutive activation of the ERK pathway, however, has been linked to uncontrolled cell proliferation, increased cell survival, and tumor progression. Thus, the ERK has been as an attractive target for cancer chemotherapy in the past few years (Sebolt-Leopold and Herrera, 2004). Given its physiological and pathological importance, assessment of ERK phosphorylation has been broadly performed in both basic research and drug discovery. Most assays for the measurement of ERK phosphorylation use the antibody-based detection methods, such as western blot and ELISA. These assays require multiple reagent additions with cell wash steps and are not suitable for high-throughput screening.
The current cell-based ERK phosphorylation assay was performed using AlphaScreen platform. […]
HEK293 cells stably expressing type-1 vasopressin receptor (V1b) were maintained in DMEM medium (Invitrogen, Carlsbad, CA) at 37C under a humidified atmosphere containing 5% CO2 and 95% air. […] The ERK phosphorylation in cells was determined using an AlphaScreen assay kit provided by PerkinElmer. […] AC50 values were determined from concentration-response data modeled with the standard Hill equation. […]
(10) Detect the assay plate in an EnVision plate reader (PerkinElmer) using the AlphaScreen detection mode. […]
`N#Cc1c(Cl)c(Cl)c(Cl)c(C#N)c1Cl`: the Potency was 2240 nM (active). The entry for `O=C1NC(=O)C(=Cc2ccccc2Oc2ccc(F)cc2)C(=O)N1` is “inactive”. The entry for `CC1=CC(=O)c2c(O)cccc2C1=O` is “inactive”.
